About 8,600 (12%) of roughly 69,000 compounds showed an effect of 50% or more. The sample holds strong results, similar compounds and a random draw of the others, so the mix is not that of the screen.
test system: Plasmodium berghei; experiment: Screen against P. berghei liver stage (PbLuc), transformed with Luciferase, at 10uM; format: functional, HepG2; details: tested at 10 uM

Going from `O=C(CCC(=O)N1CCCC1c1ccsc1)N1CCOCC1` (centres undefined) to `CCN1CC[C@@]2(C(=O)N3CCOCC3)CCN(C(=O)NC)CC[C@@H]12`, the INHIBITION falls from 7.24% to -19.6%.

Compared with `Cc1ccc2nc(-c3nc4c([nH]3)CCCNC4=O)cn2c1`, `Cc1cc(-c2nccs2)nc(C2CCN(Cc3ccc(F)cc3)CC2)n1` is higher in INHIBITION: -87.9% for the first, 52.7% for the second.

Compared with `CCOC(=O)CN1CCC2(CC1)CC(=O)c1ccc3ccccc3c1O2`, `Cc1ccc(Cl)cc1C(=O)N1CCC2(CC1)c1ccccc1[C@@H](N)[C@@H]2O` is higher in INHIBITION: 31.2% for the first, 80.1% for the second.

Compared with `CCC(=O)NCc1ccc(N2CCCCC2)cc1`, `CC(NC(=O)CCOc1ccc(F)cc1)c1nnc2n1CCCCC2` (centres undefined) is higher in INHIBITION: -0.578% for the first, 28.8% for the second.

Compared with `Cc1nc(C)n(CC2CCCN2Cc2cc(-c3cccs3)on2)n1` (centres undefined), `Cc1cc(-c2nccs2)nc(C2CCN(Cc3cccs3)CC2)n1` is higher in INHIBITION: 40.65% for the first, 50.8% for the second.

Going from `c1nnc(Nc2cncc(C3CCCN3CC3CC3)n2)s1` (centres undefined) to `Cc1noc(C)c1-c1cncc(C2CCCN2Cc2ncccc2F)n1` (centres undefined), the INHIBITION falls from 11.8% to 1.5%.

First: Cc1noc2nc(C3CCCN(Cc4cccnc4)C3)cc(C(F)F)c12 (centres undefined)
Second: Cn1cc(-c2ccc(C3CCCCN3Cc3cccnc3)cn2)cn1 (centres undefined)
The INHIBITION of the first is higher: 41.2% for the first, 9.05% for the second.

Compared with `CCc1cc(O)nc(C2CCCN2C(=O)c2cc(C)no2)n1` (centres undefined), `Cc1cc(C(=O)N2CCCC2c2nc(C)cc(O)n2)on1` (centres undefined) is higher in INHIBITION: 26.9% for the first, 44.8% for the second.

First: CCc1cc(C(=O)N2CCCC2c2nc(C)c(F)c(O)n2)on1 (centres undefined)
Second: CCc1cc(C(=O)N2CCCC2c2nc(C)c(CC)c(O)n2)on1 (centres undefined)
The INHIBITION of the first is higher: 53% for the first, -21.4% for the second.

Going from `CCc1c(C)nc(C2CCCN2C(=O)c2cc(C)no2)nc1O` (centres undefined) to `Cc1cc(C(=O)N2CCCC2c2nc(O)cc(C(C)C)n2)on1` (centres undefined), the INHIBITION rises from 30.4% to 51.5%.

Compared with `CN(C)CCN1C(=O)CCC12CCCN(C(=O)C1CC=CC1)CC2` (centres undefined), `COc1ccc(CN2CCC3(CC2)CCN(CCN(C)C)C3=O)cc1` is higher in INHIBITION: -38.1% for the first, -17.1% for the second.

Going from `NC(=O)CCN(CC(=O)NCc1cccs1)c1ccc(F)cc1` to `CC(C)(CNC(=O)CCCOc1cccc(F)c1)C(N)=O`, the INHIBITION falls from 47.3% to 30.65%.

Compared with `Cn1cc(CN2CC[C@@H]3[C@@H](CO[C@H]3CNC(=O)c3ccco3)C2)cn1`, `Cn1cc(CN2CCOC(c3cccc(-c4cccc(F)c4)n3)C2)cn1` (centres undefined) is higher in INHIBITION: -16.9% for the first, 23.9% for the second.

Compared with `Cc1cc(-c2nccs2)nc(C2CCN(Cc3ccccn3)CC2)n1`, `Cc1cc(-c2nccs2)nc(C2CCN(Cc3ccncc3)CC2)n1` is higher in INHIBITION: 23.9% for the first, 26.7% for the second.

First: Cc1nccc([C@@H]2C[C@@H]3CCN(Cc4cccs4)C[C@H]3O2)n1
Second: Oc1cc(-c2nccs2)nc(C2CCN(Cc3cccs3)CC2)n1
The INHIBITION of the first is lower: -32.6% for the first, 2.55% for the second.

First: Cc1nnc(C(C)NCC2(c3ccc(F)cc3)CCCCC2)o1 (centres undefined)
Second: CC(C)c1cc(NCC2(N(C)C)CCCC2)ncn1
The INHIBITION of the first is lower: -14.6% for the first, 49.9% for the second.

First: O=C(CCn1ccccc1=O)Nc1ccc(C(=O)O)cc1
Second: O=C(Cn1cccnc1=O)NC(Cc1ccsc1)c1cccnc1 (centres undefined)
The INHIBITION of the first is lower: 12.7% for the first, 14.7% for the second.

Going from `Cc1nc(N(C)C)nc2c1COCC21CCN(C(=O)NCC(C)C)C1` (centres undefined) to `CN(C)c1ncc2c(n1)N(C)CCN(CC1CC1)C2=O`, the INHIBITION rises from -43.8% to 21.9%.

First: COc1ccccc1CNc1ccc2nncn2n1
Second: CN1CCN(c2ccccc2CNC(=O)Cc2cccc(F)c2)CC1
The INHIBITION of the first is lower: -33.8% for the first, 30.3% for the second.

Going from `CC(C)c1cc(NCC2(CO)CCC2)ncn1` to `CC(C)c1cc(NCC2(CO)CCCC2)ncn1`, the INHIBITION falls from 66.7% to 44.3%.

Going from `CCN(CC)Cc1ccc(C(=O)NC2CCc3cc(Br)ccc32)o1` (centres undefined) to `CCN(CC)Cc1ccc(C(=O)NC2CCc3cc(F)ccc32)o1` (centres undefined), the INHIBITION falls from 36.7% to 9.91%.

Compared with `CCN(CC)Cc1ccc(C(=O)NC2CCc3cc(Cl)ccc32)o1` (centres undefined), `O=C(O)[C@H]1OCC(=O)N(Cc2cccc(Cl)c2)[C@@H]1c1ccccc1` is lower in INHIBITION: 50.5% for the first, 22% for the second.

Compared with `O=C(CC1CCCC1)Nc1ccc(-n2cc(Cl)cn2)nc1`, `Cn1cc(CN2CCCCC2c2ccc(-c3cccc(Cl)c3)nc2)cn1` (centres undefined) is higher in INHIBITION: -18.8% for the first, 57.3% for the second.

First: CC(C)c1sc(Br)nc1C(=O)NCc1ccco1
Second: Cc1cc(C(=O)NCc2cccnc2N(C)C)c(C)o1
The INHIBITION of the first is lower: -7.81% for the first, 26.3% for the second.

Going from `Cc1csc(CN2C[C@@H]3COC[C@]3(COCC(=O)N(C)C)C2)n1` to `CCS(=O)(=O)NC[C@]12COC[C@H]1CN(Cc1sccc1C)C2`, the INHIBITION rises from -2.35% to 28.7%.

First: Cc1ccc(CN2CCc3c(CN4CCCC4)n[nH]c3C2)s1
Second: Cc1csc(N2CCN(CC(=O)N3CCCC3)CC2C)n1 (centres undefined)
The INHIBITION of the first is lower: 26.5% for the first, 32.25% for the second.

First: Cc1cc(C)nc(C2CCN(C3CCCCC3)C2)n1 (centres undefined)
Second: COc1cc(C2(C(=O)NC3CCN(C4CC4)CC3)CC2)ccc1C
The INHIBITION of the first is lower: -36.4% for the first, 51.5% for the second.

Compared with `CCS(=O)(=O)NC[C@]12COC[C@H]1CN(Cc1ccncc1)C2`, `CCS(=O)(=O)NC[C@]12COC[C@H]1CN(Cc1cccnc1)C2` is lower in INHIBITION: 53.9% for the first, 24.9% for the second.

First: CCS(=O)(=O)NC[C@]12COC[C@H]1CN(Cc1cc(C)on1)C2
Second: CCS(=O)(=O)NC[C@]12COC[C@H]1CN(Cc1ccccn1)C2
The INHIBITION of the first is higher: 18.8% for the first, 4.27% for the second.

First: CCS(=O)(=O)NC[C@]12COC[C@H]1CN(Cc1ccsc1)C2
Second: CCS(=O)(=O)CC(=O)NC(c1ccc(F)cc1)C1CCCC1 (centres undefined)
The INHIBITION of the first is higher: 53.9% for the first, 42.6% for the second.

Going from `Cc1nn(-c2ccccc2)c(C)c1CN1CCNCC1` to `Clc1ccccc1CCn1ccnc1-c1cn(C2CCNCC2)nn1`, the INHIBITION falls from 40.9% to 22.4%.

Going from `COCC(=O)N1CCN(C(=O)C2(c3ccc(C)c(OC)c3)CC2)CC1` to `COc1cc(C2(C(=O)N3CCN(CC(C)O)CC3)CC2)ccc1C` (centres undefined), the INHIBITION falls from 50.9% to -17.8%.

Going from `COCCNC(=O)C1(c2ccc(C)c(OC)c2)CCCC1` to `CCC(O)CN1CCN(C(=O)C2(c3ccc(C)c(OC)c3)CC2)CC1` (centres undefined), the INHIBITION falls from 21.5% to -6.34%.

Going from `COc1cc(C2(C(=O)NC3CCN(CC4CC4)CC3)CC2)ccc1C` to `COc1cc(C2(C(=O)NC3CCC4(CC3)OCCO4)CC2)ccc1C`, the INHIBITION falls from 25.5% to 10.3%.

First: COc1cc(C2(C(=O)N3CCCC(n4cncn4)C3)CC2)ccc1C (centres undefined)
Second: COc1cc(C2(C(=O)N3CCN(CC(C)(C)O)CC3)CC2)ccc1C
The INHIBITION of the first is lower: -7.81% for the first, 52.3% for the second.

Compared with `COc1ccc(C2CCCN2Cc2cnn(C)c2)cc1` (centres undefined), `Cn1cc(CN2CCCCC2c2ccc(-c3cnn(C)c3)nc2)cn1` (centres undefined) is lower in INHIBITION: 34.5% for the first, 25.8% for the second.

First: Nc1nccc(C2CCCN2CCc2ccccc2)n1 (centres undefined)
Second: Nc1nccc(C2CCCCN2Cc2cccc(F)c2)n1 (centres undefined)
The INHIBITION of the first is lower: 37.8% for the first, 52% for the second.

First: Cn1cc(CN2CCCCC2c2ccc(-c3cccc(F)c3)nc2)cn1 (centres undefined)
Second: Cc1nccc(C2CCCCN2Cc2cccc(F)c2)n1 (centres undefined)
The INHIBITION of the first is higher: 62.9% for the first, 43.6% for the second.

Going from `CC(=O)Nc1nc(CN2CCn3c(nnc3C(C)C)C2)cs1` to `Cc1nc(CN2CCCC(c3nccs3)C2)cs1` (centres undefined), the INHIBITION rises from -24.3% to 24.05%.

Compared with `CCN1CCn2c(C)cnc2C12CCN(C(=O)Cc1ccccc1)CC2`, `CN(C)CCN1CCN(C)c2nc(-c3ccccc3)ncc2C1=O` is higher in INHIBITION: 30.9% for the first, 59% for the second.

Compared with `CN(C)CC(=O)N1Cc2nc(C(=O)N3CCCN(C)CC3)oc2C1`, `CN1CCN(CC2CC2)C(=O)c2cnc(N3CCCC3)nc21` is higher in INHIBITION: -2.26% for the first, 11% for the second.

First: N[C@@H]1c2ccccc2C2(CCN(C(=O)c3ccccc3O)CC2)[C@H]1O
Second: N[C@@H]1c2ccccc2C2(CCN(C(=O)c3ccc(=O)[nH]c3)CC2)[C@H]1O
The INHIBITION of the first is lower: -5.395% for the first, 4.795% for the second.

Going from `CC(C)c1cc(C(=O)N2CCC3(CC2)c2ccccc2[C@@H](N)[C@@H]3O)cs1` to `Cc1ccc(C(=O)N2CCC3(CC2)c2ccccc2[C@@H](N)[C@@H]3O)cc1F`, the INHIBITION falls from 41.1% to 35.1%.

First: COc1ccc(C(=O)N2CCC3(CC2)c2ccccc2[C@@H](N)[C@@H]3O)cc1
Second: COc1cccc(-c2nccc(C3CCCN3C)n2)c1 (centres undefined)
The INHIBITION of the first is higher: 66.55% for the first, 21.1% for the second.

Going from `c1cc(-c2cncc(C3CCNCC3)n2)n[nH]1` to `CSc1ccccc1-n1ccnc1-c1cn(C2CCNCC2)nn1`, the INHIBITION falls from 35% to 3.96%.

Going from `Nc1nccnc1C(=O)NC1CCCN(Cc2c(F)cccc2F)C1` (centres undefined) to `COc1cccc2cc(CNC(=O)N3CCS(=O)(=O)CC3)oc12`, the INHIBITION rises from 21.8% to 23.5%.

Compared with `Cn1nc(Cn2ccnc2)c2c1CN(Cc1ccoc1)C2`, `Cn1nc(Cn2cccc2)c2c1CN(Cc1ccoc1)C2` is higher in INHIBITION: -9.42% for the first, 24.6% for the second.

Going from `CC(C)n1nc(Cn2cccc2)c2c1CN(Cc1ccoc1)C2` to `OCCc1ccccc1-n1ccnc1-c1cn(C2CCNCC2)nn1`, the INHIBITION falls from 54.1% to 51.2%.

Going from `CN1CCN(CC2CC2)C(=O)c2cnc(N3CCCCC3)nc21` to `CCCN(C)c1ncc2c(n1)N(C)CCN(CC1CC1)C2=O`, the INHIBITION falls from 7.64% to 5.56%.

Going from `COc1cccc(-c2ncc3c(n2)N(C)CCN(CCN(C)C)C3=O)c1` to `CCc1ccc(-c2ncc3c(n2)N(C)CCN(CCN(C)C)C3=O)cc1`, the INHIBITION rises from 57.5% to 79.7%.

First: CCn1ncc(Nc2[nH]cnc3nncc2-3)c1C
Second: CC(c1cccc(S(N)(=O)=O)c1)N(C)CCOC(C)(C)C (centres undefined)
The INHIBITION of the first is higher: 31.2% for the first, -27.8% for the second.

Compared with `N#Cc1ccc(S(=O)(=O)NC(=O)C2CC(c3ccccc3)=NO2)cc1` (centres undefined), `Cc1cc(CN2C[C@@H]3COC[C@H](C(=O)N4CCCCO4)[C@@H]3C2)oc1C` is higher in INHIBITION: 6.09% for the first, 45.1% for the second.

— ChEMBL document CHEMBL4513216, “Probing the Open Global Health Chemical Diversity Library for Multistage-Active Starting Points for Next-Generation Antimalarials” (ACS Infect Dis, 2020)
